Mcl-1 Bim block – inhibitors of Bim peptide binding to Mcl-1, primary screen, biochemical, bead-based flow cytometry, multiplex; Bim peptide-Mcl-1 binding; inhibition, % at 10 µM; 190,000 compounds, 0.1% hits; in the data active = inhibition above about 40%;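 also: 0% = no compound tracer wells and 100% = peptide blocker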
TLR4-MyD88 BLA – inhibitors of TLR4-MyD88 association in cells, primary screen, cell-based, HeLa CL3-4, BLA complementation, FRET ratio; HeLa CL3-4 TLR4/MyD88 BLA complementation; Toll-like receptor 4 (Homo sapiens) + Myeloid differentiation primary response protein …; AID 861, 2007; 200,000 compounds, 0.18% hits; inhibition, % at 8.4 µM; in the data active = inhibition above about 25%;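 also: 0% = vehicle and 100% = reference inhibitor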
TLR9-MyD88 inh – inhibitors of TLR9-MyD88 association in cells, primary screen, cell-based, CHO, BLA complementation, fluorescence; AID 504734, 2011; 340,000 compounds, 0.21% hits; Toll-like receptor 9 (Homo sapiens) + Myeloid differentiation primary response protein …; inhibition, % at 4.98 µM; CCF4 FRET ratio;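 active = inhibition above the mean over all tested compounds plus 3 SD, cut at about 21% in these data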;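 also: 0% = DMSO only wells and 100% = clavulanate BLA inhibitor control wells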
Target sequence (Q99836 whole entry, looked up): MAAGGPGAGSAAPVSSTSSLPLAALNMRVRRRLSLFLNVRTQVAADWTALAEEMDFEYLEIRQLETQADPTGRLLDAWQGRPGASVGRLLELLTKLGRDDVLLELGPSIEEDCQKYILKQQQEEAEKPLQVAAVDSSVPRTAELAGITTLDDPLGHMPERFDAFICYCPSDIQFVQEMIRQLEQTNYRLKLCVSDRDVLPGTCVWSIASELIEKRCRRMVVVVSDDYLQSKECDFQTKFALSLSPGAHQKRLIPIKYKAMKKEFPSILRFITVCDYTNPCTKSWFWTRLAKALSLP
Target sequence (Q9NR96 whole entry, looked up): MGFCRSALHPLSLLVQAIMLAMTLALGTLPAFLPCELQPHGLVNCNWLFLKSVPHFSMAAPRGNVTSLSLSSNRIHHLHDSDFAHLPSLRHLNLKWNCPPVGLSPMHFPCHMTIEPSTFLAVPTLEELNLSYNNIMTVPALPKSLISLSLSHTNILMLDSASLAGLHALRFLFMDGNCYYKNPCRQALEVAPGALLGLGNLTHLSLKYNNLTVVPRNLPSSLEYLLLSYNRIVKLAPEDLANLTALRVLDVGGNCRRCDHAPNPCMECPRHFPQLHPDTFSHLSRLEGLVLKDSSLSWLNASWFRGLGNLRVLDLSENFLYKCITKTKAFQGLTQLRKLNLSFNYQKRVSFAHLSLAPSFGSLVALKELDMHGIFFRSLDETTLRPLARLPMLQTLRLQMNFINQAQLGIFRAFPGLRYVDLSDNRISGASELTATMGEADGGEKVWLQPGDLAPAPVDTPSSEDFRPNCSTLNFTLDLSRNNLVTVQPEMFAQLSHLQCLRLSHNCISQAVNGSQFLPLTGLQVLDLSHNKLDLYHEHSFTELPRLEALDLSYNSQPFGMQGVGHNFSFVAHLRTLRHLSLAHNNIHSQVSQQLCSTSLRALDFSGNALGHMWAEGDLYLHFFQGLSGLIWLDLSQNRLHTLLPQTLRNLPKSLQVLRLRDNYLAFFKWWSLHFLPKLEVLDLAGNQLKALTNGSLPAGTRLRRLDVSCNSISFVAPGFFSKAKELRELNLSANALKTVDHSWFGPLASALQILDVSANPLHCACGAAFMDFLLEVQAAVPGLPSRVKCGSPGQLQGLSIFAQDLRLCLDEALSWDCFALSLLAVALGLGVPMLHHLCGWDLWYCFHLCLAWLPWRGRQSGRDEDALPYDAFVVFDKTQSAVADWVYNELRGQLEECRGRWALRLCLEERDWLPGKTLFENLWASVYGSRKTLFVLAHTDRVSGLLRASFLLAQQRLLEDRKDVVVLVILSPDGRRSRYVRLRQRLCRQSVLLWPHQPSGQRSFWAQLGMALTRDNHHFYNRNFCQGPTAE
Mcl1-Bid inh – Mcl-1/Bid binding inhibitors, primary screen, biochemical, TR-FRET, 1536-well. Induced myeloid leukemia cell differentiation protein Mcl-1 (Homo sapiens), Q07820. TR-FRET Mcl-1/Bid-Dy647 peptide binding. inhibition, % at 21.7 µM. 220,000 compounds, 0.97% hits. AID 1021, 2008;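 active = compounds that cut the binding signal by more than half at the single screening dose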;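 also: His-tagged Mcl-1 with europium anti-His antibody binding Bid BH3 peptide; 0% = Mcl-1 plus peptide wells and 100% = peptide-only wells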
NOD2-RIPK2 inh – NOD2-RIPK2 binding disruptors in cells, primary screen, fluorescence, CHO cells, BLA complementation; Receptor-interacting serine/threonine-protein kinase 2 (Homo sapiens), O43353; CCF4 ratio; inhibition, % at 4.98 µM; 360,000 compounds, 0.38% hits; AID 624267, 2012; in the data active = inhibition above about 21%;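 also: 0% = vehicle only and 100% = reference blocker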
Mcl1-Noxa inh – Mcl-1/Noxa binding inhibitors, primary screen, biochemical, TR-FRET, 1536-well; inhibition, % at 21.7 µM; AID 1022, 2008; TR-FRET Mcl-1/Noxa peptide binding, 2 h; 220,000 compounds, 1.5% hits; Induced myeloid leukemia cell differentiation protein Mcl-1 (Homo sapiens), Q07820;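 active = compounds that cut the protein-peptide binding signal by more than 50% relative to plate controls in a single-dose test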;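 also: His-tagged Mcl-1 with rhodamine Noxa BH3 peptide and terbium anti-His antibody; 0% = Mcl-1 plus Noxa peptide wells and 100% = peptide-only wells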
* hit, by the source's call; . = not tested or not shown. A selection: hits, their analogues and other compounds. The true share with any hit is near 1.8%.

SMILES	Mcl-1 Bim block	TLR4-MyD88 BLA	TLR9-MyD88 inh	Mcl1-Bid inh	NOD2-RIPK2 inh	Mcl1-Noxa inh
CCc1ccccc1NC(=O)C1CCN(S(C)(=O)=O)CC1	.	.	.	.	-2	.
CCc1nc(Nc2ccc(N3CCN(C(C)=O)CC3)cc2)c2oc3ccccc3c2n1	0	-20	-18	33	2	85*
C=CCN(CC=C)C(=O)c1c(OC)cccc1OC	-3	-7	0	10	7	23
CC1CCCN(C(=O)COC(=O)C2=COCCO2)C1 (stereo not drawn)	.	.	2	.	-1	.
O=C(CN(c1ccccc1)S(=O)(=O)c1ccccc1)Nc1ccc(F)cc1	.	.	-8	.	3	.
CCCC(=O)Nc1ccc2nc(SCC(=O)N3CCCC3)sc2c1	0	-8	-7	-21	-6	9
O=c1oc2ccccc2c(O)c1/C=N/c1ncccn1	.	.	-7	.	-8	.
COc1cc2c(cc1OC)-c1cc(NCc3ccccn3)nc(=O)n1CC2	10	1	1	98*	0	38
N#Cc1ccc(-c2cccnc2)nc1SCC(=O)Nc1sc2c(c1C#N)CCC2	1	3	-2	40	-3	60*
COc1ccc(OC(=O)CCN2C(=O)C3C4C=CC(C4)C3C2=O)cc1 (stereo not drawn)	-4	-2	6	-45	-9	5
CN(Cc1cccnc1)C(=O)Cc1ccc(NS(=O)(=O)c2cccc(C(F)(F)F)c2)cc1	.	.	2	.	5	.
Cc1cccc(N=C2NC(=O)/C(=C/C=C/c3ccco3)S2)c1C	7	-1	3	92*	-9	114*
CC(=O)Nc1ccc(C=NNc2ccc([N+](=O)[O-])cc2S(=O)(=O)Nc2ccccc2C(=O)O)cc1	.	.	16	.	8	.
CN(C)c1ccc(N2CC(C)(C)C2=O)cc1	-3	10	-1	-46	-9	63*
COc1ccc(Cn2c(-c3ccco3)nc3oc4cc(OC)ccc4c(=O)c3c2=O)cc1	0	6	7	3	6	22
CCOC(=O)/C(=C\c1ccc(N2CCC(c3ccccc3)=N2)cc1)C(C)=O	.	.	-11	.	0	.
O=C(C1CCCN(Cc2cccs2)C1)N1CCCCCC1 (stereo not drawn)	-2	8	-6	-2	-4	2
Cc1ccnc(NS(=O)(=O)c2ccc(NS(=O)(=O)c3ccc(Br)cc3)cc2)n1	.	.	-5	.	-12	.
Cc1ccc(Nc2c([N+](=O)[O-])c(=O)oc3ccccc23)cc1	-1	-10	-4	3	-12	12
Cc1ccccc1CNc1nnnn1C	2	-10	4	-7	0	9
O=C(COC(=O)C1CC2C=CC1C2)NCc1ccco1 (stereo not drawn)	0	-10	-5	-15	0	66*
O=C(NC(=S)Nc1ccc2c(c1)C(=O)c1ccccc1C2=O)c1ccc(F)cc1	-2	18	.	42	.	51*
COC(=O)c1ccc2c(c1)C(=O)/C(=C/c1ccc(C)cc1)O2	0	5	-7	12	-1	-1
CCCN(CCC)CCNc1c(N2CCN(C(=O)OCC)CC2)c(=O)c1=O	0	3	-7	-30	6	64*
O=C(Cc1cccs1)Nc1ccc(S(=O)(=O)N2CCCC2)cc1	0	-4	0	-19	-1	63*
SMILES	Mcl-1 Bim block	TLR4-MyD88 BLA	TLR9-MyD88 inh	Mcl1-Bid inh	NOD2-RIPK2 inh	Mcl1-Noxa inh
O=S(=O)(c1ccccc1)N1CCN(Cc2ccc(Cl)cc2)CC1	.	.	4	.	4	.
COc1cc(O)oc1C=Nc1ccc(C(F)(F)F)cc1	-2	7	-1	-46	-9	64*
CCCCCC1CCC(C(=O)NCCN2CCOCC2)CC1 (stereo not drawn)	.	.	-1	.	7	.
CC(C(=O)O)n1nc2ccccc2n1 (stereo not drawn)	-2	-13	-2	71*	-5	26
Cc1nc(CSc2nc3[nH]ncc3c(=O)n2-c2ccccc2)cs1	-2	1	-6	84*	3	7
Oc1ccc(Br)cc1-c1cc(-c2ccco2)[nH]n1	-3	14	12	2	1	64*
Cc1[nH]n2c(=O)c3c(nc2c1-c1ccccc1)CCCC3	-3	0	6	-10	-5	19
COc1cc2c(=O)n(Cc3ccccc3)c(=O)n(CC(=O)NCc3ccco3)c2cc1OC	0	7	-10	52*	-8	-57
Oc1cc2c(cc1C(c1ccc(Cl)c(Cl)c1)N1CCCC1)OCO2 (stereo not drawn)	-3	3	1	94*	-5	92*
COc1ccc(Cc2ccccc2C(=O)O)cc1	.	.	-9	.	5	.
CCCSc1cc(NCCOC(=O)CCC)c([N+](=O)[O-])c2nonc12	0	7	-4	-10	-5	8
CC12CCC(C(=O)Nc3ccccc3-n3cccc3)(CC1=O)C2(C)C (stereo not drawn)	-3	-6	14	76*	0	-2
O=C(N/N=C/c1ccco1)c1cccc(N2CCCC2=O)c1	-3	-6	-16	-17	-4	8
Cc1c(C=O)c(Cl)n(C)c(=O)c1C#N	0	-4	-2	-6	-6	55*
O=C(CN1CCN(c2ncccn2)CC1)N1CCCC1	-3	-22	-1	-18	-2	23
CCN(CC)c1ccc(NC(=O)c2cnn(CC)c2)cc1	-3	-27	4	18	-3	66*
CCC(C)NC(=O)c1cc2c(=O)n(CC)c3ccccc3c2s1 (stereo not drawn)	.	.	-5	.	5	.
CC(C)(C)c1nc2ccccc2c2nnc(SCC(=O)Nc3nc4ccccc4s3)n12	2	-14	6	71*	0	26
Cc1cc(C)c(C)c(OCCCn2ccnc2)c1	-1	3	-11	24	-4	21
Cc1ccc(NC(=S)NC2CCCC2)c(C)c1	.	.	-5	.	-5	.
COc1ccc(/C=C/C(=O)c2c(O)cc(C)oc2=O)c(OC)c1	2	9	12	-11	-4	7

High-throughput results as filed in PubChem BioAssay.
